Experimental data: PubChem BioAssay (NCATS)
Records with an inconclusive call do not appear. Where a call stands in place of a potency, no number is given. Values without a mark were called inactive. Active and inactive are the calls of the source. Calls come from the whole dose curve; as a rule, active = well fitted curve in the direction sought with a large enough effect; inconclusive = small, poorly fitted or top-dose-only effect, or another doubt; inactive = no such curve, though single readings can be large; an effect the other way counts as inactive or inconclusive.

Columns and labels:
[1] = molecular target: Calcium and integrin-binding protein 1 (Homo sapiens) (UniProt Q99828); assay: Primary qHTS for Identification of Calcium Integrin Binding Protein 1 (CIB1) Competitor (AID 1508620);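 note: GST tagged CIB1 binding a fluorescein labelled alphaIIb integrin peptide tracer; top concentration of the series differs between compounds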
How it was run: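 Fluorescence polarization competition: CIB1-GST (1 uM final) preincubated with compound 15 min at room temperature, then FITC-labeled alphaIIb peptide (100 nM final) added for another 15 min. Polarization read at Ex 480/Em 540.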

[2] = Primary qHTS for inhibitors of nuclear receptor binding SET domain protein 2 (NSD2) in an isogenic RCH-ACV NSD2 p.E1099K mutant (9B) (AID 1645876); note: nearly all actives have a fitted effect of over 70% in size; note: potency is the fitted concentration of half-maximal effect
[3] = Primary qHTS for inhibitors of nuclear receptor binding SET domain protein 2 (NSD2) in an RCH-ACV wild type WT cells (2C) (AID 1645877); note: nearly all actives have a fitted effect of over 70% in size; note: potency is the fitted concentration of half-maximal effect

Calcium and integrin-binding protein 1 (Homo sapiens), sequence (Q99828 whole entry, looked up): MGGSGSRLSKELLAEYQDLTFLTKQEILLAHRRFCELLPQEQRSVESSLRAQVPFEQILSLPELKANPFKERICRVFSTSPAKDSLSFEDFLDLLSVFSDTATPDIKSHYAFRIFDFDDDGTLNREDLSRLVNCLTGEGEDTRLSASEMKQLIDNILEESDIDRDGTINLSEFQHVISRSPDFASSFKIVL

CC(=O)OCC1=C[C@@H]2OC(=O)C3=CO[C@@H](O[C@@H]4O[C@H](CO)[C@@H](O)[C@H](O)[C@H]4O)[C@H]1[C@@H]32
Potency [1]: inactive | Potency [2]: inactive | Potency [3]: inactive

CC[C@H]1OC(=O)[C@H](C)[C@@H](O[C@H]2C[C@@](C)(OC)[C@@H](O)[C@H](C)O2)C(C)[C@@H](O[C@@H]2O[C@H](C)C[C@H](N(C)C)[C@H]2O)[C@](C)(O)C[C@@H](C)CN(C)[C@H](C)[C@@H](O)[C@]1(C)O (some centres undefined)
Potency [1]: inactive | Potency [2]: inactive | Potency [3]: inactive

O=C(O)CCc1cc2ccoc2cc1O[C@@H]1O[C@H](CO)[C@@H](O)[C@H](O)[C@H]1O
Potency [1]: inactive | Potency [2]: inactive | Potency [3]: inactive

CC1(C)C[C@@H]2[C@H](C1)[C@@]1(C)C[C@]13C(O)OC[C@]3(O)[C@H]2O (some centres undefined)
Potency [1]: inactive | Potency [2]: inactive | Potency [3]: inactive

C[C@@H]1C[C@@H](O)[C@@]23CO[C@]2(CO)C[C@@H](O)CC3[C@@]12CC(c1ccoc1)OC2=O (some centres undefined)
Potency [1]: inactive | Potency [2]: inactive | Potency [3]: inactive

OC[C@@]1(O)CO[C@H](OC[C@H]2O[C@@H](OCCc3ccccc3)[C@H](O)[C@@H](O)[C@@H]2O)[C@@H]1O
Potency [1]: inactive | Potency [2]: inactive | Potency [3]: inactive

CC1=C(C)C(=O)OC(C(C)C2C(O)CC3C4C5OC5C5(O)CC(OC6OC(CO)C(OC7OC(C)C(O)C(O)C7O)C(O)C6O)CC(O)C5(C)C4CCC32C)C1 (centres undefined)
Potency [1]: inactive | Potency [2]: inactive | Potency [3]: inactive

C[C@@H](CC[C@@H]1[C@@]2(C)CCCC(C)(C)C2CC[C@@]1(C)O)CC(=O)O (some centres undefined)
Potency [1]: inactive | Potency [2]: inactive | Potency [3]: inactive

CC1(C)CC[C@]2(C(=O)O[C@@H]3O[C@H](CO)[C@@H](O)[C@H](O)[C@H]3O)CC[C@]3(C)C(=CCC4[C@@]5(C)C[C@H](O)[C@H](O[C@@H]6O[C@H](C(=O)O)[C@@H](O)[C@H](O)[C@H]6O)[C@@](C)(CO)C5CC[C@]43C)C2C1 (some centres undefined)
activity change, negative = inhibition [1]: 0.901% [at 12.4 µM] | activity change, negative = viability loss [2]: -12.9% [at 9.23 µM] | activity change, negative = cell killing [3]: -7.01% [at 9.23 µM]

CNc1nc(Cc2ccccc2)nc2c1CCNC[C@@H]2C
Potency [1]: inactive | Potency [2]: inactive | Potency [3]: inactive

COc1ccc(/C=C/C(=O)O[C@@H]2[C@@H](O)[C@@H](O)[C@H](O[C@H]3[C@@H]4C=CO[C@@H](O[C@@H]5O[C@H](CO)[C@@H](O)[C@H](O)[C@H]5O)[C@@H]4[C@@]4(CO)O[C@@H]34)O[C@H]2C)cc1
Potency [1]: inactive | Potency [2]: inactive | Potency [3]: inactive

CC(C)=C1CC2C(CCC2(C)O)C(C)(O)CC1=O (centres undefined)
Potency [1]: inactive | Potency [2]: inactive | Potency [3]: inactive

COc1ccc(CCc2nc3cc(-c4c(C)noc4C)ccc3n2C[C@H](C)N2CCOCC2)cc1Cl
Potency [1]: inactive | Potency [2]: 3.65 µM (active) | Potency [3]: 2.58 µM (active)

CC1(C)CCC[C@]2(C)C1CC=C(CO)[C@H]2CC/C(=C/CO)CO (some centres undefined)
Potency [1]: inactive | Potency [2]: inactive | Potency [3]: inactive

CC1OC(OC2C(OC3C(O[C@H]4CC[C@@]5(C)C(CC[C@]6(C)C5C(=O)CC5=C7CC(C)(C)CC(O)[C@]7(C)CC[C@]56C)C4(C)C)OC(C(=O)O)C(O)C3O)OCC(O)C2O)C(O)C(O)C1O (some centres undefined)
Potency [1]: inactive | outcome [2]: inactive [at 9.23 µM] | outcome [3]: inactive [at 9.23 µM]

CC(=O)/C=C/C1(O)C(C)=CC(=O)CC1(C)C (centres undefined)
Potency [1]: inactive | Potency [2]: inactive | Potency [3]: inactive

CC(C)C1(O)NC(=O)C(CC2(O)c3ccccc3N3C(=O)C(C)(C)NC32)n2c1nc1ccccc1c2=O (centres undefined)
Potency [1]: inactive | Potency [2]: inactive | Potency [3]: inactive

C[C@@H]1C(=O)O[C@H](C)[C@H]1C[C@@H](O)[C@](C)(O)[C@H]1CC[C@@]2(O)C3=CC(=O)[C@@H]4C[C@@H](O)[C@@H](O)C[C@]4(C)C3CC[C@]12C (some centres undefined)
Potency [1]: inactive | Potency [2]: inactive | Potency [3]: inactive

COC(=O)C1=COC(OC2OC(CO)C(O)C(O)C2O)C2C(C)C(OC(=O)/C=C/c3ccc(O)cc3)C(O)C12 (centres undefined)
Potency [1]: inactive | Potency [2]: inactive | Potency [3]: inactive

COc1ccc(/C=C/C(=O)O[C@@H]2[C@@H](OC(C)=O)[C@@H](OC(C)=O)[C@H](O[C@H]3[C@@H]4C=CO[C@@H](O[C@@H]5O[C@H](CO)[C@@H](O)[C@H](O)[C@H]5O)[C@@H]4[C@@]4(CO)O[C@@H]34)O[C@H]2C)cc1
Potency [1]: inactive | Potency [2]: inactive | Potency [3]: inactive

CC(O)C1NC(=O)C2CCCN2C1=O (centres undefined)
Potency [1]: inactive | Potency [2]: inactive | Potency [3]: inactive

COC(=O)C1=COC(O[C@@H]2O[C@H](CO)[C@@H](O)[C@H](O)[C@H]2O)/C(=C\COC(=O)/C=C/c2ccccc2)C1CC(=O)OCCc1ccc(O)cc1 (some centres undefined)
Potency [1]: inactive | Potency [2]: inactive | Potency [3]: inactive

O=C(O)/C=C/c1ccc2occc2c1O[C@@H]1O[C@H](CO)[C@@H](O)[C@H](O)[C@H]1O
Potency [1]: inactive | Potency [2]: inactive | Potency [3]: inactive
